Assay results: ChEMBL document CHEMBL1961873, “Compounds: GSK PKIS; Assays: Nanosyn kinase panel” (2012)

Tests used:
[1] = biological target: T1, Mitogen-activated protein kinase 12 (Homo sapiens) (UniProt P53778); settings: at 1 µM;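 further: values are averaged p38gamma kinase inhibition readings, compounds tested at 1 µM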
T1 sequence (whole entry): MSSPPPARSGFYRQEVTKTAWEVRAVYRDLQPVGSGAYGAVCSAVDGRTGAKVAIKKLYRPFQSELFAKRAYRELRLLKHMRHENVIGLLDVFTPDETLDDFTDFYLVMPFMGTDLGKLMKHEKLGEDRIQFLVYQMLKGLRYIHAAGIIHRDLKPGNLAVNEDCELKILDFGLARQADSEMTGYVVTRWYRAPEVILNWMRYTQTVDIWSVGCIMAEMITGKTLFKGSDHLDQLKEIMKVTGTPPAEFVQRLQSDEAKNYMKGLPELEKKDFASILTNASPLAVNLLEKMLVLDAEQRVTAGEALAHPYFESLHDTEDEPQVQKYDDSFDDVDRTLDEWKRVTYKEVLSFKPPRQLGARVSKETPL

[2] = biological target: SRSF protein kinase 1 (Homo sapiens) (UniProt Q96SB4); settings: at 0.1 µM
[3] = biological target: SRSF protein kinase 1 (Homo sapiens) (UniProt Q96SB4); settings: at 1 µM
[4] = biological target: Phosphatidylinositol 4,5-bisphosphate 3-kinase catalytic subunit alpha isoform (Homo sapiens) (UniProt P42336); settings: at 0.1 µM
[5] = biological target: Phosphatidylinositol 4,5-bisphosphate 3-kinase catalytic subunit alpha isoform (Homo sapiens) (UniProt P42336); settings: at 1 µM
[6] = biological target: T2, Phosphatidylinositol 4,5-bisphosphate 3-kinase catalytic subunit delta isoform (Homo sapiens) (UniProt O00329); settings: at 0.1 µM
T2 sequence (whole entry): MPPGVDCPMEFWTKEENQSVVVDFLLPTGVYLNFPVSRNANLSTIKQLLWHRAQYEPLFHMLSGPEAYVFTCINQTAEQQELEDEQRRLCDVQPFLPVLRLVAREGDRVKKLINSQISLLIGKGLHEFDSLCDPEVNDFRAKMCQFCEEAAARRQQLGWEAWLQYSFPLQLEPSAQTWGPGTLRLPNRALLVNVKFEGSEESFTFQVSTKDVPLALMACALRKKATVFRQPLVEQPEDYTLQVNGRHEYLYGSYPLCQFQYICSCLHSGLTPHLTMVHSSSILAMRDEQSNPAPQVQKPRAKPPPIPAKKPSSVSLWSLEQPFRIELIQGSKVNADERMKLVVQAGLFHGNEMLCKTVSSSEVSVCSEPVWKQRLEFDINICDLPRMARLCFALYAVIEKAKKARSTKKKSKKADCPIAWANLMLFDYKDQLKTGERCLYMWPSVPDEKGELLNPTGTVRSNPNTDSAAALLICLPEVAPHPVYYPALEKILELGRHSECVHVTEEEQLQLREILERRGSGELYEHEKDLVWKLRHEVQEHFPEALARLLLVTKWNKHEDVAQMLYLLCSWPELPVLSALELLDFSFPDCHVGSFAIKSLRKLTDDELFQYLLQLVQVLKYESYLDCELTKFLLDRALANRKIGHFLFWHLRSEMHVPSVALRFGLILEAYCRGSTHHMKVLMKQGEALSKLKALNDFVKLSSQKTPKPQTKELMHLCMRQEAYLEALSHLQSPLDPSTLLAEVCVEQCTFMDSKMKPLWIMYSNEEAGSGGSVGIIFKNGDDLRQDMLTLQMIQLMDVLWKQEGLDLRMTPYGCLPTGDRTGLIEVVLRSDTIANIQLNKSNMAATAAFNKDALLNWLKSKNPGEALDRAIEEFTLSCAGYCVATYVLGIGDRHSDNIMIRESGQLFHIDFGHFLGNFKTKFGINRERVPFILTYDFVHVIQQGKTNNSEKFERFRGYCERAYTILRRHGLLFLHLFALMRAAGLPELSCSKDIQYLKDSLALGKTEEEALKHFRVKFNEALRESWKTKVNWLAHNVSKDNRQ

[7] = biological target: T2, Phosphatidylinositol 4,5-bisphosphate 3-kinase catalytic subunit delta isoform (Homo sapiens); settings: at 1 µM
[8] = biological target: Phosphatidylinositol 4-kinase beta (Homo sapiens) (UniProt Q9UBF8); settings: at 0.1 µM
[9] = biological target: Phosphatidylinositol 4-kinase beta (Homo sapiens) (UniProt Q9UBF8); settings: at 1 µM
[10] = biological target: Sphingosine kinase 1 (Homo sapiens) (UniProt Q9NYA1); settings: at 0.1 µM
[11] = biological target: Sphingosine kinase 1 (Homo sapiens) (UniProt Q9NYA1); settings: at 1 µM
[12] = biological target: T3, Sphingosine kinase 2 (Homo sapiens) (UniProt Q9NRA0); settings: at 0.1 µM
T3 sequence (whole entry): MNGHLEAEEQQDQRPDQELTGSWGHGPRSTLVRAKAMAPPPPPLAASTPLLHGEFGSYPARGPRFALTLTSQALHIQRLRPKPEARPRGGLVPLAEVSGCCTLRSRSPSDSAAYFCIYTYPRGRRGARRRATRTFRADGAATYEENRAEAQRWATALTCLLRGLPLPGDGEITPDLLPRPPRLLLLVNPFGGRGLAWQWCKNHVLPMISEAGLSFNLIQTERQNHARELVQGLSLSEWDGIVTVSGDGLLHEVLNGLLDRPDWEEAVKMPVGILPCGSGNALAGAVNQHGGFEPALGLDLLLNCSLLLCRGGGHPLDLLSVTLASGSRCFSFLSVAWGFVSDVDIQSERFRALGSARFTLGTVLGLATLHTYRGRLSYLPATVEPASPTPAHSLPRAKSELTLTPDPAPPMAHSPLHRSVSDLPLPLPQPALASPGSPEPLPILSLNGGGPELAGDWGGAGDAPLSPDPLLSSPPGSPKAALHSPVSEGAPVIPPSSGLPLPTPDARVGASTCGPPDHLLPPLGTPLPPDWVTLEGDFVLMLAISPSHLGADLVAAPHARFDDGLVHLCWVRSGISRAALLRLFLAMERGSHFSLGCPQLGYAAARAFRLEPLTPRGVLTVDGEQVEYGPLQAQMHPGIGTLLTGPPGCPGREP

[13] = biological target: T3, Sphingosine kinase 2 (Homo sapiens); settings: at 1 µM
[14] = biological target: Casein kinase II subunit alpha (Homo sapiens) (UniProt P68400); settings: at 0.1 µM
[15] = biological target: Casein kinase II subunit alpha (Homo sapiens) (UniProt P68400); settings: at 1 µM
[16] = biological target: T4, Inhibitor of nuclear factor kappa-B kinase subunit alpha (Homo sapiens) (UniProt O15111); settings: at 0.1 µM
T4 sequence (whole entry): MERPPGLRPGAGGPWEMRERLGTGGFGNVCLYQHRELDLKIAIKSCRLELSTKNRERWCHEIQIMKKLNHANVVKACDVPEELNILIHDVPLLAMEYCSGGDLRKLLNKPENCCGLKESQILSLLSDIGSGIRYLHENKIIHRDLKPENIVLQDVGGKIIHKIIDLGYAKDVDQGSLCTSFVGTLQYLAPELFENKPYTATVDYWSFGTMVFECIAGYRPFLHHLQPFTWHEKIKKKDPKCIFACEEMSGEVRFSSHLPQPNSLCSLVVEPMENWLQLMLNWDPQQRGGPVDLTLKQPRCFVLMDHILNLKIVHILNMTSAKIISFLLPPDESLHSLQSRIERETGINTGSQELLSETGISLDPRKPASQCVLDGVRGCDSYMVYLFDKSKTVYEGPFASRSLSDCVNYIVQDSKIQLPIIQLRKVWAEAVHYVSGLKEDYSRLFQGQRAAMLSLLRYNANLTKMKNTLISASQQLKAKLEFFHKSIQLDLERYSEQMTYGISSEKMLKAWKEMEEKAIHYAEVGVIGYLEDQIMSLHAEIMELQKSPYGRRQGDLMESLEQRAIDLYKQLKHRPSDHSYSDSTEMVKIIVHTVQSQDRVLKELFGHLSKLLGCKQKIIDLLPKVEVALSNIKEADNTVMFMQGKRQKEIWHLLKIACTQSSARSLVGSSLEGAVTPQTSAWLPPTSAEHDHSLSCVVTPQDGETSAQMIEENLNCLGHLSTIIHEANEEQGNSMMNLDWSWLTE

[17] = biological target: T4, Inhibitor of nuclear factor kappa-B kinase subunit alpha (Homo sapiens); settings: at 1 µM
[18] = biological target: T5, Inhibitor of nuclear factor kappa-B kinase subunit beta (Homo sapiens) (UniProt O14920); settings: at 0.1 µM
T5 sequence (whole entry): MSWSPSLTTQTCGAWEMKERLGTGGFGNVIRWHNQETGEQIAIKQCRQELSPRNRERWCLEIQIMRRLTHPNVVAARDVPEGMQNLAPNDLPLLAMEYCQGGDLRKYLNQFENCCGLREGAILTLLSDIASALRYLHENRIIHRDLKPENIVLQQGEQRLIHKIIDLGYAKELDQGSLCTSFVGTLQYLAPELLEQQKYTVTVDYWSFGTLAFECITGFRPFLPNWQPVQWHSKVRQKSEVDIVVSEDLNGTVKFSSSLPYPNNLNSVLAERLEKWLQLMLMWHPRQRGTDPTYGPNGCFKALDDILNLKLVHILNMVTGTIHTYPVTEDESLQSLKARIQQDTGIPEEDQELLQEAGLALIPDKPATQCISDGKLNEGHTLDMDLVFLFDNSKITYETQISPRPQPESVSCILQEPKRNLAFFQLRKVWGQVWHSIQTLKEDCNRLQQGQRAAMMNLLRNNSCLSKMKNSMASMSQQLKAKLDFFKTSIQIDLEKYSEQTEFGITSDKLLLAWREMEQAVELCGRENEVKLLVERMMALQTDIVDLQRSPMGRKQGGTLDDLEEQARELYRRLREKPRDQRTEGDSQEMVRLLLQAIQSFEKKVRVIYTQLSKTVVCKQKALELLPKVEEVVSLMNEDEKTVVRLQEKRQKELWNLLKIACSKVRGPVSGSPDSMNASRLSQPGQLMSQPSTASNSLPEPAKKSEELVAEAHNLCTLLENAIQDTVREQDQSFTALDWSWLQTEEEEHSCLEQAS

[19] = biological target: T5, Inhibitor of nuclear factor kappa-B kinase subunit beta (Homo sapiens); settings: at 1 µM
[20] = biological target: T6, Inhibitor of nuclear factor kappa-B kinase subunit epsilon (Homo sapiens) (UniProt Q14164); settings: at 0.1 µM;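 further: mean inhibition of IKKε reported, from the GSK PKIS dataset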
T6 sequence (whole entry): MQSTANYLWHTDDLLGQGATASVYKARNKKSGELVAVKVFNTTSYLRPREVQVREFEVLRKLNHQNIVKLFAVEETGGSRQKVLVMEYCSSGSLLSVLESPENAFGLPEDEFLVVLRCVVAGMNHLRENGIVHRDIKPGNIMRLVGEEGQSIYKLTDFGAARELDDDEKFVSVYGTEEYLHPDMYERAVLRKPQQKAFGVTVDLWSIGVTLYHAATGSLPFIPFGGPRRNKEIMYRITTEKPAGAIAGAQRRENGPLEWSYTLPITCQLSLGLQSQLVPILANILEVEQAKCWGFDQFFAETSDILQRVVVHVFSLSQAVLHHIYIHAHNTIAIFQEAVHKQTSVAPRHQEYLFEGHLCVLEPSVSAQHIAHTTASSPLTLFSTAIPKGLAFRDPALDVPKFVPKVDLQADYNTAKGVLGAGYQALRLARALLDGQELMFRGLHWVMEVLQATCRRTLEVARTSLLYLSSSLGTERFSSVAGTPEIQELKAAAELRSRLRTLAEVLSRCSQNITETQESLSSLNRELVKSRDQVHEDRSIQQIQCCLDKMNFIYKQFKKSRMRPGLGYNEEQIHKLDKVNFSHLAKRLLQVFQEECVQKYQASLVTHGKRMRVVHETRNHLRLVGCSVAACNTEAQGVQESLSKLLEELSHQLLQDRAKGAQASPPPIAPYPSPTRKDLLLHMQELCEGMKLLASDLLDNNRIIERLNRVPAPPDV

Casein kinase II subunit alpha (Homo sapiens), sequence (P68400 whole entry, looked up): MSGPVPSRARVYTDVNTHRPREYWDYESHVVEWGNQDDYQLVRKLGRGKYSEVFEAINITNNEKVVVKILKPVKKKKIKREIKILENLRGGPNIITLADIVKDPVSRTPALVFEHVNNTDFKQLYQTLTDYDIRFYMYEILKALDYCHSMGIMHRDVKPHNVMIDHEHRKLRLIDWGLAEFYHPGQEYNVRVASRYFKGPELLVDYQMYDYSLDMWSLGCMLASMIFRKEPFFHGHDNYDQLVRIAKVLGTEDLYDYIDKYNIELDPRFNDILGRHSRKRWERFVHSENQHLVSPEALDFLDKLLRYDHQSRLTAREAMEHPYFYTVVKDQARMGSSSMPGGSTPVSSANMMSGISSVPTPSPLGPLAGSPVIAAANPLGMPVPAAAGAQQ
Phosphatidylinositol 4-kinase beta (Homo sapiens), sequence (Q9UBF8 2-816 limits assumed): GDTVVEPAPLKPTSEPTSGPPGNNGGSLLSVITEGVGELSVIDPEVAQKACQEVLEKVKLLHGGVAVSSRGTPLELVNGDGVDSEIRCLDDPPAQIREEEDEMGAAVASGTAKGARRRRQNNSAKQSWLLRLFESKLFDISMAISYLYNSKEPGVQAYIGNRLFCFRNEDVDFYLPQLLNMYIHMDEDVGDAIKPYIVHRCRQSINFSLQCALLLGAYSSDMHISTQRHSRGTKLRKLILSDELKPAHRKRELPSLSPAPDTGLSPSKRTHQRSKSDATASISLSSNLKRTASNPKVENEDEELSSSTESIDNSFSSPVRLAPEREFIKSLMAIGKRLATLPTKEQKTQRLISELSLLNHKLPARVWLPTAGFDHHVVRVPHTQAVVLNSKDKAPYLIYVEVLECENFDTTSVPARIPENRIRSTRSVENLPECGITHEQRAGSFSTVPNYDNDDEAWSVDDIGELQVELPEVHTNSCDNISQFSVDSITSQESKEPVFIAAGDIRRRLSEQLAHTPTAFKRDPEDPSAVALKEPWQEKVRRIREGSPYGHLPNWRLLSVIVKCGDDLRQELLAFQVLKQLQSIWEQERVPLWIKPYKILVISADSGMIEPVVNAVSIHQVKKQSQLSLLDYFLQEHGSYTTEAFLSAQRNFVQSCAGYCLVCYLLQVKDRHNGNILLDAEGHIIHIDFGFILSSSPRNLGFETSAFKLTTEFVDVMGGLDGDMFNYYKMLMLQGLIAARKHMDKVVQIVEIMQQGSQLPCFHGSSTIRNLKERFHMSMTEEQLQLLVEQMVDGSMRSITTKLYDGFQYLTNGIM
Sphingosine kinase 1 (Homo sapiens), sequence (Q9NYA1 whole entry): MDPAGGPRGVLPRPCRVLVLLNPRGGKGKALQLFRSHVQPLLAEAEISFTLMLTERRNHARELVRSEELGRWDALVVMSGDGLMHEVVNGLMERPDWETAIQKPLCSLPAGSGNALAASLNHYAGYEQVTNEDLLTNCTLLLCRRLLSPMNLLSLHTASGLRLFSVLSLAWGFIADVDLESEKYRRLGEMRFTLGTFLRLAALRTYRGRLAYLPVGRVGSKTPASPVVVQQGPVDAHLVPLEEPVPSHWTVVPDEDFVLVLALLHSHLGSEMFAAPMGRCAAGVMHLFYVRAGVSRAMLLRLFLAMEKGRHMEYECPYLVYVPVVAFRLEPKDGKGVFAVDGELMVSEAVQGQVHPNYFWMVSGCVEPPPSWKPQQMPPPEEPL
SRSF protein kinase 1 (Homo sapiens), sequence (Q96SB4 whole entry, canonical isoform): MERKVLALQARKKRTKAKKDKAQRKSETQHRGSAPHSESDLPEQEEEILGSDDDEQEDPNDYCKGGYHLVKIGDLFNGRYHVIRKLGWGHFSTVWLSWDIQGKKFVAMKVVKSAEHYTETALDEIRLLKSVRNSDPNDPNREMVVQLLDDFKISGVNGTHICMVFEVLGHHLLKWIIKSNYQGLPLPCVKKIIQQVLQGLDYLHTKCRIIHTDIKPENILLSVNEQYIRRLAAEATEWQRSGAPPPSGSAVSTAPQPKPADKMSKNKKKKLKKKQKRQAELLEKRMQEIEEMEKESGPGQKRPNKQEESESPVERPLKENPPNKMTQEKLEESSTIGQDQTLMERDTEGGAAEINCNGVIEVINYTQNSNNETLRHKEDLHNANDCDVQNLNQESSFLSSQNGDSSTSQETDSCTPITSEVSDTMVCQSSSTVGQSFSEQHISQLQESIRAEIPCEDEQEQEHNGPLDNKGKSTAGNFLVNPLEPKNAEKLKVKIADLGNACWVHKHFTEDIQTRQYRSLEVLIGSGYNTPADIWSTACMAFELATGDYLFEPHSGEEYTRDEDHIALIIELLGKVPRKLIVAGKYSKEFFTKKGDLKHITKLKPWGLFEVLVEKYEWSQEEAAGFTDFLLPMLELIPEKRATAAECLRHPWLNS
Phosphatidylinositol 4,5-bisphosphate 3-kinase catalytic subunit alpha isoform (Homo sapiens), sequence (P42336 whole entry, canonical isoform): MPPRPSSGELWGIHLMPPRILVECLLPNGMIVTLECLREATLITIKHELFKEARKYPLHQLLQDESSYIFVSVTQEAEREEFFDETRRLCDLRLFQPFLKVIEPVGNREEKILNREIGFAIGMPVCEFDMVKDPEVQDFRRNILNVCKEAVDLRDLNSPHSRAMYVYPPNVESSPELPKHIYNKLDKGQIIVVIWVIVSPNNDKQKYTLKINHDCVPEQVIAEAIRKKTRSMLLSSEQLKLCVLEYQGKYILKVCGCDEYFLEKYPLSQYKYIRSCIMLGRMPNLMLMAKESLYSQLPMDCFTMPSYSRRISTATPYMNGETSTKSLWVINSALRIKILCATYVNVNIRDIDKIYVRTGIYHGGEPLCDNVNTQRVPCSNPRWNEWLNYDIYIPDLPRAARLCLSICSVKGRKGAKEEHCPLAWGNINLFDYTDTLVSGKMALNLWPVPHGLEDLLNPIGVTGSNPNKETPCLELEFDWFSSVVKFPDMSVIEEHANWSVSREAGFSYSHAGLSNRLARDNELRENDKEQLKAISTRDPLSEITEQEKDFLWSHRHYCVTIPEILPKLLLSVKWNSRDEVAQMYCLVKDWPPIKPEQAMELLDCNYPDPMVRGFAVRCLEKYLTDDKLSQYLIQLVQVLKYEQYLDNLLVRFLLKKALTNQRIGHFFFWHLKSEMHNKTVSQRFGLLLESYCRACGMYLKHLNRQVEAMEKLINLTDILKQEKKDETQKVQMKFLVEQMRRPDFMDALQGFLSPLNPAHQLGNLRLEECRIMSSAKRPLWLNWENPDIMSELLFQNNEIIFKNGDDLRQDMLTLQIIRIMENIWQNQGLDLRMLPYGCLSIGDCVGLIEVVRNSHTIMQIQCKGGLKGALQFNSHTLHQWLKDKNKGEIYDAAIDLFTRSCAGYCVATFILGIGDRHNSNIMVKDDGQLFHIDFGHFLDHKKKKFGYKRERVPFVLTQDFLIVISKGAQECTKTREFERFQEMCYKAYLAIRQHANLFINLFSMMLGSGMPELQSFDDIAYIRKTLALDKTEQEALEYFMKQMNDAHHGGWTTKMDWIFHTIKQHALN

| Structure (SMILES) | inhibition [1] [%] | inhibition [2] [%] | inhibition [3] [%] | inhibition [4] [%] | inhibition [5] [%] | inhibition [6] [%] | inhibition [7] [%] | inhibition [8] [%] | inhibition [9] [%] | inhibition [10] [%] | inhibition [11] [%] | inhibition [12] [%] | inhibition [13] [%] | inhibition [14] [%] | inhibition [15] [%] | inhibition [16] [%] | inhibition [17] [%] | inhibition [18] [%] | inhibition [19] [%] | inhibition [20] [%] |
| --- | --- | --- | --- | --- | --- | --- | --- | --- | --- | --- | --- | --- | --- | --- | --- | --- | --- | --- | --- | --- |
| O=C1Nc2ccccc2/C1=C1\CCc2cc(O)ccc21 | 4.17 | -1.97 | -3.93 | 3.67 | 6.82 | 2.68 | 5.45 | -5.42 | -0.12 | 1.98 | -8.14 | -0.36 | -2.47 | 3.18 | 9.1 | 13 | 5.45 | 5.41 | 5.64 | 6.27 |
| CC1(C)CC(n2cnc(-c3ccc(F)cc3)c2-c2ccnc(N)n2)CC(C)(C)N1 | 2.44 | 0.72 | -1.12 | 4.34 | 4.5 | 5.71 | 6.91 | 0.64 | -1.54 | 1.98 | 10.6 | 3.82 | -2.43 | 1.44 | 7.38 | 1.15 | 1.35 | -0.17 | -1.15 | 0.1 |
| N#Cc1ccc2c(-c3ccnc(NC4CC4)n3)c(-c3ccc(F)cc3)nn2c1 | 1.13 | -1.5 | -2.4 | 0.7 | 0.6 | -0.45 | -0.14 | -2.01 | -0.71 | 3.55 | 0.88 | -0.39 | 0.05 | 2.7 | 1.8 | 3.97 | -0.5 | 2.19 | 0.5 | 1.8 |
| CNC(=O)c1cncc(/C=C/c2ccccc2C)c1 | 1.72 | -0.49 | 2.3 | 2.18 | 2.76 | 1.24 | 0.42 | -3.61 | 7.59 | 0.67 | 1.15 | 0 | 0 | 4.87 | 7.63 | 1.86 | 2.32 | 3.58 | 5.04 | 5.9 |
| COc1cc(Nc2ncc(-c3ccccc3)o2)cc(OC)c1 | 3.94 | -2.65 | -2 | 8.32 | 6.87 | 5.4 | 5.83 | 0.33 | 3.11 | 2.1 | 2.45 | -0.24 | -0.57 | 3.79 | 3.91 | 2.7 | 4.19 | 4.63 | 7.8 | 12.6 |
| COc1cccc(Nc2nccc(-c3cnn4ncccc34)n2)c1 | 9.23 | -0.98 | 4.98 | 3.25 | 17 | 3.95 | 19.1 | -0.93 | 11.1 | 0.27 | -2.02 | 0.58 | -1.48 | 8.12 | 40.9 | 11.6 | 53.6 | 5.19 | 27.1 | 3.06 |
| COc1ccccc1-c1cc(/C=C2\C(=O)Nc3ncc(Br)cc32)cc(Br)c1O | 4.01 | -2.27 | -5.25 | 8.24 | 18.6 | 7.45 | 13.9 | -5.01 | 7.13 | 0.8 | -2.44 | 2.31 | 0.1 | 1.59 | 3.83 | 0.19 | 0.71 | 5.58 | -0.48 | 10.9 |
